Compound activity from PubChem.
Rows were chosen to be rich in hits. Some 6.1% of all compounds tested hit in one or more screens of this group.
DRD3 agonist: activates the human D3 dopamine receptor | P35462 | D3R DiscoveRx beta-arrestin cells, luminescence, 90 min | max activation, % | actives 0.58% (n = 410,000) | AID 652048; in the data active means max activation above about 30%; further: 0% is about no effect
Target sequence (P35462 whole entry, looked up): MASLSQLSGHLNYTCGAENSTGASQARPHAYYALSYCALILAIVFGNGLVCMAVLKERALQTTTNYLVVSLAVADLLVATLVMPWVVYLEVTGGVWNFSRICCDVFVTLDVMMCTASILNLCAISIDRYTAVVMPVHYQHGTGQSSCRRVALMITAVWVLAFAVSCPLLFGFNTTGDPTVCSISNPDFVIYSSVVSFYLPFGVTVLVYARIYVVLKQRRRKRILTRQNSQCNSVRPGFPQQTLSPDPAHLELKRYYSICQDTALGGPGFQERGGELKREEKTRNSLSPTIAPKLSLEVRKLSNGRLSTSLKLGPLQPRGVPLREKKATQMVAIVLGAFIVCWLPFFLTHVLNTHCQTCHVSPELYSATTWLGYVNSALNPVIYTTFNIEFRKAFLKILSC
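Agonist mode: compounds and dopamine controls were applied to plated cells for 90 min at 37 degrees C after an overnight attachment at 1500 cells/well. Luminescent read-out followed 30 - 60 minutes at room temperature with DiscoveRx detection reagent.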
D1 PAM: potentiators of human D1 dopamine receptor. HEK293 TREx D1 cells, calcium flux, dopamine EC20 potentiation. potentiation, % at 10 µM. actives 0.036% (n = 360,000); in the data active means potentiation above about 30%; further: 0% is about no effect
D1 antagonist: human D1 dopamine receptor antagonism; actives 3.2% (n = 360,000); activity change, negative = inhibition, % at 10 µM; HEK293 TREx D1 cells, calcium flux, dopamine EC80; active compounds read low; in the data active means activity change below about -30%; further: on the % scale 0 is the no-effect control and ±100 the full control effect
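Tetracycline-induced HEK293 T-REx cells with force-coupled D1 receptor were loaded with a no-wash calcium dye. Compound was added after a 10 s baseline and read kinetically for 180 s; EC80 dopamine was then added and calcium flux followed another 180 s.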
D1 agonist: agonists of human D1 dopamine receptor; P21728; HEK293 T-REx D1 cells, calcium flux, agonist mode; activation, % at 2 µM; actives 1% (n = 360,000); in the data active means activation above about 30%; further: 0% is about no effect
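Inducible HEK293 T-REx D1 cells, force-coupled to calcium signalling, were plated at 4000 cells/well with tetracycline and held overnight at 30 C. After no-wash calcium dye loading, compound-evoked calcium rise over 180 s flagged agonists.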
D3 antag: antagonists of human D3 dopamine receptor. P35462. D3R cells, DiscoveRx beta-arrestin luminescence, antagonist mode; active compounds read low. max response, negative = inhibition, %. actives 2.5% (n = 360,000). AID 652054; in the data active means max response below about -50%; further: on the % scale 0 is the no-effect control and ±100 the full control effect
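Cells expressing the human receptor were seeded at 1500 cells/well, incubated overnight at 37 degrees C in 5% CO2, then exposed to library compounds with dopamine controls for 90 minutes at 37 degrees C before luminescent detection.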
* marks the source's active call; other numbers are inactive results; ? = inconclusive; / = no result given; + = active, no number; ! = not active in a repeat.

SMILES	DRD3 agonist	D1 PAM	D1 antagonist	D1 agonist	D3 antag
CCOC(=O)c1ccccc1-n1c(C)cc(C2N=C(N)Nc3nc4ccccc4n32)c1C (stereo unspecified)	-4.9	-5.5	-35.6*	2.2	-21.5
CS(=O)(=O)N(CC(=O)NCC1CCCO1)c1cc(Cl)cc(Cl)c1 (stereo unspecified)	1.7	-3.2	-49.9*	2.4	-96.5*
CCN(C1CCCCC1)S(=O)(=O)c1ccc(S(=O)(=O)N2CCN(CCC#N)CC2)cc1	-3.0	3.0	1.0	-2.7	-53.3*
COc1ccc(CCNc2nc(SCc3ccccc3Cl)nc3ccccc23)cc1OC	9.4	-2.5	16.5	7.0	/
COc1cccc2sc(Nc3nnc(-c4ccccc4Cl)o3)nc12	-4.4	3.1	-7.9	43.0*	0.2
CC1(C(=O)NC(=S)NNC(=O)c2ccncc2)CCCCC1	11.7	-2.1	-18.4	43.3*	0.8
Cc1cc(O)c(C(=O)/C=C/c2ccc(Cl)cc2)c(=O)o1	-6.7	-0.8	-2.3	6.1	-24.7
OCc1cnc(SCc2cccc(F)c2)n1Cc1ccc(F)cc1	-15.7	0.1	1.9	0.4	/
Cc1cc(C)cc(NS(=O)(=O)c2ccc(-c3cc(C)no3)cc2)c1	-3.1	1.9	-6.4	3.5	/
Cc1cc(Cl)ccc1NC(=O)Cn1nc(C)c2c(C)n(-c3ccccc3)nc2c1=O	-5.1	-0.7	-6.6	0.7	/
Cc1ccc(Nc2nc(C(N)=O)c(NC(=O)c3ccccc3Br)s2)cc1	-14.3	-3.0	3.7	5.0	/
O=C(CSc1ccc(Cl)cc1)c1ccco1	-14.5	-7.2	-11.0	5.5	-74.4*
CCCSCCCNC(=O)CN1C(=O)CCn2nc(-c3cn(C)c4ccccc34)cc21	-20.8	0.7	5.0	-0.7	/
CCCCc1nn2c(=O)cc(COC(=O)c3cccc(NC(=O)CCc4ccccc4)c3)nc2s1	-11.8	-0.5	11.6	-1.3	/
COc1ccc(-n2c(=O)c3sc4ccccc4c3n(Cc3ccccc3C)c2=O)cc1OC	10.6	-4.0	-12.9	0.2	/
c1ccc(COc2ncnc3c2ncn3CCCNCC(c2ccccc2)c2ccccc2)cc1	-12.6	/	/	/	-85.8*
COc1ccc(C2=NN(C(=O)CSc3nnc(C)c(=O)n3N)C(c3ccco3)C2)cc1 (stereo unspecified)	2.7	-4.5	-80.0*	1.7	0.9
COc1ccc(OCCCCn2c(CO)nc3ccccc32)cc1	17.8	-1.8	-53.5*	12.9	21.8
COc1ccc(C(=O)c2ccc(OC)cc2OC)cc1	6.1	-1.1	-48.5*	0.4	0.0
CNC(=O)c1c(NC(=O)c2ccc(S(=O)(=O)N3CCCC3)cc2)sc2c1CCN(C(C)C)C2	/	-0.9	4.3	88.7*	/
COc1cccc(CC(=O)OC(C)C(=O)Nc2ccc(Cl)cn2)c1 (stereo unspecified)	-0.6	-2.0	-34.8*	3.9	-28.6
CCOc1ccc(CCNc2ncnc3onc(-c4ccc(Cl)cc4)c23)cc1	0.7	-0.1	-48.2*	24.2	/
CCOc1ccc(CCNC(=O)c2cn(CC)c3ccc(S(=O)(=O)N4CCCCCC4)cc3c2=O)cc1OCC	-1.5	7.2	20.0	1.8	/
Cc1nc2nc(NCc3ccccc3Cl)[nH]n2c(=O)c1Cc1ccccc1	-6.1	-0.1	7.2	0.9	/
Cc1ccc(CCNC(=O)c2ccc(CSCc3ccccc3Cl)o2)cc1	-2.7	-2.1	-15.4	13.8	/
SMILES	DRD3 agonist	D1 PAM	D1 antagonist	D1 agonist	D3 antag
COc1ccc(CN2CC(C(=O)NCCc3ccc(C)cc3)CC2=O)cc1 (stereo unspecified)	-22.0	-1.6	-47.4*	0.4	-16.0
O=C(NCCCCNC(=O)c1ccc(Br)cc1)c1ccc(Br)cc1	-11.0	-4.8	-33.1*	-0.5	10.2
C/C(=C\c1ccccc1)CN1CCN(C)CC1	-5.4	-1.3	-2.2	7.3	-55.9*
COc1ccc(CNC(=O)c2ccc3c(c2)N(Cc2cc(C)ccc2C)C(=O)CS3)cc1	1.6	0.9	-7.8	-1.0	/
CCN(Cc1ccccc1)C(=O)C1CCC(CNS(=O)(=O)c2ccc3c(c2)CCCC(=O)N3)CC1 (stereo unspecified)	6.4	-5.8	-11.0	4.4	/
Oc1cccc2ccc(/C=C/c3cccs3)nc12	-53.3	-1.4	10.5	1.1	-57.2*
S=C(Nc1ccc(Cl)c(Cl)c1)NC1CCN(Cc2ccccc2)CC1	-7.4	-5.5	-43.4*	47.3*	-55.1*
CCOC(=O)c1ccc(CN(Cc2ccc(F)cc2)S(=O)(=O)c2ccc(F)cc2)cc1	3.7	-0.9	-24.9	26.9	/
CN1CCN(c2ccc(Cl)cc2NC(=O)c2cccc(S(=O)(=O)N(C)C)c2)CC1	6.4	0.1	-3.9	41.1*	13.8
C[C@H](/C=C/[C@H](C)C(C)(C)O)[C@H]1CC[C@H]2/C(=C/C=C3C[C@@H](O)C[C@H](O)C3)CCC[C@]12C	6.5	/	/	/	/
O=C(NCC(c1ccco1)N1CCN(c2ccccc2F)CC1)c1cccs1 (stereo unspecified)	22.3	-2.6	18.6	12.0	13.6
CCc1nc2ccc(C(=O)Nc3cc(-c4ccccc4)ccc3OC)cn2c1N(C)CCC(C)C	15.5	/	/	/	59.7
Cc1cc(C(=O)N2CCCC(C(=O)c3cc(F)ccc3F)C2)c(C)o1 (stereo unspecified)	0.8	-2.3	-16.5	-0.6	-56.4*
COc1ccc(NC(=O)Cn2c(=O)n(-c3cccc(C(F)(F)F)c3)c(=O)c3sccc32)cc1	1.9	1.1	3.8	-1.5	/
Cc1cc(N2CCCC2)nc2ccc(NC(=S)NCCCN3CCC(C)CC3)cc12	-22.7	-3.2	5.2	7.8	-65.6*
O=C(C1COc2ccccc2O1)N1CCN(c2nc3ccc([N+](=O)[O-])cc3s2)CC1 (stereo unspecified)	-6.2	0.5	-23.6	5.7	10.1
Cc1c(/C=C(\C#N)C(=O)Nc2cccc(Cl)c2)c2ccccc2n1Cc1ccccc1Cl	-14.3	-1.9	-20.7	4.8	/
CCC(=O)NC(=S)Nc1ccc(NC(=O)c2ccccc2[N+](=O)[O-])cc1	5.1	-11.3	-8.8	-0.2	-12.1
Cc1c(C(=O)N2CCCC2)sc(NC(=O)c2ccc(Cl)cc2)c1C#N	-4.2	-8.4	-64.2*	-0.2	-55.1*
CCOC(=O)N1CCN(C/C(C)=C/c2ccccc2)CC1	-10.5	-5.4	-10.7	1.9	?
Cc1cc(C)c2c(C)c(C(=O)NCc3ccncc3)oc2c1	-0.6	-5.4	-43.8*	-1.5	23.3
CN1CCN(S(=O)(=O)c2ccc(NC(=S)NC(=O)c3ccc(Cl)cc3)cc2)CC1	7.4	-15.9	-57.1*	30.2*	8.2
COc1cc(OC)c(N(C)C(=O)c2cn(C3CCCC3)c(=O)c3c2c2ccccc2n3C)cc1Cl	-3.9	-0.7	-13.3	4.0	/
NC(=O)NC(CC(=O)NCCCc1ccccc1)c1ccc(Cl)cc1 (stereo unspecified)	-24.2	1.8	11.2	1.5	-54.9*
COC(=O)c1sccc1S(=O)(=O)N(CC(=O)NCc1ccccc1)c1ccc(C)cc1	1.8	-4.8	-21.8	0.8	/
CS(=O)(=O)C1=NSC2=NC(=O)/C(=C\c3cccn3-c3ccc(Cl)cc3)C(=N)N21	-12.1	-5.0	-35.7*	3.5	-6.4
